# Screening data as filed in PubChem BioAssay.
# D3 antag: blocks the human D3 dopamine receptor; actives 2.5% (n = 360,000); max response, negative = inhibition, %; D3R cells, DiscoveRx beta-arrestin luminescence, antagonist mode; active compounds read low; P35462; in the data active means max response below about -50%; inconclusive means no clear call, values can overlap the other calls
#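 Cells expressing the human receptor were seeded at 1500 cells/well, incubated overnight at 37 degrees C in 5% CO2, then exposed to library compounds with dopamine controls for 90 minutes at 37 degrees C before luminescent detection.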
# GLP-1R agonist: agonists of human GLP-1 receptor; P43220; HEK293 GLP-1R CRE-luciferase, luminescence, 4-6 h; cells express a hypersensitive GLP-1R form; Potency, µM (top dose mostly 45.6 µM), actives largely listed as activators; actives 0.007% (n = 380,000)
# Target sequence (P43220 whole entry, looked up): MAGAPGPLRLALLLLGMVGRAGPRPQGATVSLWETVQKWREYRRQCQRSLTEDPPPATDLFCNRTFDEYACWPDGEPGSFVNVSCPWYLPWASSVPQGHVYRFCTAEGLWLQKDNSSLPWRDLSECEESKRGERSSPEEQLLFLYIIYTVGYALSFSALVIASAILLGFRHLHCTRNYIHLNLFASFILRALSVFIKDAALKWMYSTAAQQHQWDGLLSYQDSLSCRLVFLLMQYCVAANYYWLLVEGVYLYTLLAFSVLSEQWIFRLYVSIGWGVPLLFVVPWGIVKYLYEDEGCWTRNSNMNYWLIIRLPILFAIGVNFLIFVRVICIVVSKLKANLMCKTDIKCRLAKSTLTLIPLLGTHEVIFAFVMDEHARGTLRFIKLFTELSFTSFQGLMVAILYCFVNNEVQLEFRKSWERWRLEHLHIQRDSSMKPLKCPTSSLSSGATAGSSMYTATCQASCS
# ClpP mod: qHTS Assay for Activators of ClpP; ATP-dependent Clp protease proteolytic subunit (Bacillus subtilis (strain 168)), P80244; purified B. subtilis ClpP, FRET peptide cleavage, 20 min; Potency, µM (highest dose often 57.5 µM); actives 1.9% (n = 340,000); AID 651965, 2013; active means well fitted falling curve with a large enough effect; inconclusive means small, poorly fitted or top-dose-only effect; inactive means no such curve, though single readings can be large or run the other way; further: the source files actives as falling curves though it sought activators and does not explain the sign; nearly all actives have a fitted effect of over 65% in size
# Target sequence (P80244 whole entry, looked up): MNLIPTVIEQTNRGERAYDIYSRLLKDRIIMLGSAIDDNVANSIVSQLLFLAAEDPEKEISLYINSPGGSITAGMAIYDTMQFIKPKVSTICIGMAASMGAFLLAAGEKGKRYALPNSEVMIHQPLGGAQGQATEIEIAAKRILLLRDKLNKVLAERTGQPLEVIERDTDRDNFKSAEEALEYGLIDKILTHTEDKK
#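 Purified B. subtilis ClpP, 10 microg/mL final in Tris/HCl pH8 with KCl, BSA, glycerol and Tween-20, cleaved an Abz/nitrotyrosine-quenched decapeptide. Fluorescence (ex 320, em 430) was read at 0 and 20 min at room temperature. Delta was normalized to 5.8 microM ADEP and DMSO/no-enzyme controls.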
# GLP-1R inv ag: acts as inverse agonist at human GLP-1 receptor; P43220; Potency, µM (doses to about 38.3 µM), usual class: inhibitors; HEK293 GLP-1R CRE-luciferase, luminescence, 24 h; GLP-1R form is constitutively active; actives 1.6% (n = 410,000); further: nearly all actives have a fitted effect of over 55% in size
#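 Stable HEK293 clone (constitutively active GLP-1R + cAMP-response luciferase); 200 cells/uL plated, 12 h pre-culture, compound 24 hr, 37 deg C/5% CO2; detection reagent 12 min RT; luminescence.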
# DRD3 agonist: agonists of human D3 dopamine receptor. D3R DiscoveRx beta-arrestin cells, luminescence, 90 min. P35462. max activation, %. actives 0.58% (n = 410,000); in the data active means max activation above about 30%
#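 Agonist-mode cell screen: cells plated at 1500/well and incubated overnight at 37 °C, then exposed to library compounds for 90 min at 37 °C. Detection reagent was added for 30–60 min at room temperature, and luminescence was read.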
# HEK293 tox: cytotoxicity counter-screen for GLP-1 receptor inverse agonists; HEK293 cAMP-luciferase reporter cells, luminescence, 24 h; Potency, µM (doses to about 38.3 µM), hits mostly inhibitors; actives 0.13% (n = 410,000);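 further: loss of luciferase light is scored as toxicity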
#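 A 23 nL compound transfer followed 12 hours of cell culture at 37 deg C; exposure then lasted 24 hr. Luciferase assay detection reagent was dispensed and plates read for luminescence after a 12 min room-temperature wait.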
# A number is an active result; i = inactive; ? = inconclusive; nt = no result given; ! = not confirmed by another sample. In the library only some 5.7% were active in any assay of this set; here they are far more common. Unless noted, the call rests on the fitted dose curve; in most records, active means well fitted curve in the direction sought with a large enough effect; inconclusive means small, poorly fitted or top-dose-only effect, or another doubt; inactive means no such curve, though single readings can be large; an effect the other way counts as inactive or inconclusive.
SMILES,D3 antag,GLP-1R agonist,ClpP mod,GLP-1R inv ag,DRD3 agonist,HEK293 tox
COc1ccc(CCNC(=O)c2cnn3c2NC(=C2CC2)C=C3C(F)F)cc1OC,nt,nt,i,nt,nt,nt
CCOC(=O)C(C)Nc1ncnc2onc(C)c12 (stereo not drawn),nt,nt,?,i,i,i
Cc1ccc(CN(Cc2ccco2)C(=O)COc2cccc(C)c2C)o1,nt,nt,i,11µM,i,i
Cc1cc(O)c(/C=N/Nc2cccc(Cl)c2)c(=O)o1,i,i,i,2.8µM,i,i
CCOc1ccc(Oc2ccc(Cl)cc2NC(=O)C2=COCCO2)cc1,i,i,i,10µM,i,i
Cc1ccc(NC(=O)Cn2c(-c3ccc4c(c3)OCO4)cn(-c3ccccc3)c2=O)cc1C,nt,nt,28.2µM,i,i,i
COc1ccc(C2c3c(n(C)c4ccccc34)C(=O)N2CC(=O)Nc2ccccc2Cl)cc1 (stereo not drawn),nt,nt,?,?,i,i
COc1cc2c(-c3cc(F)cc(F)c3)c(-c3ccsc3)oc(=O)c2cc1OC,i,i,i,i,i,i
CCOC(=O)C1CCCN(S(=O)(=O)c2ccc(Cl)nc2)C1 (stereo not drawn),i,i,22µM,i,i,i
O=C([C@@H]1CC=C[C@@H]2CCN(C3CC3)C(=O)[C@@H]21)N1CCOCC1,nt,nt,i,nt,nt,nt
CC(C)CN(C(=O)COC(=O)c1cccnc1Cl)c1c(N)n(Cc2ccccc2)c(=O)[nH]c1=O,i,i,28µM,i,i,i
COc1ccc2sc(-c3ccc(N(C)C)cc3)c(C#CC(C)(C)O)c2c1,i,i,i,i,i,i
Cc1nc2ccc(S(=O)(=O)N(CC(=O)Nc3cccc(F)c3)Cc3ccccc3)cc2s1,nt,i,i,?,i,i
O=C(Cn1cc(SCc2c(F)cccc2Cl)c2ccccc21)N1CCCCCC1,nt,nt,i,10µM,i,i
O=C(C[N+]12CN3CN(CN(C3)C1)C2)c1ccc(-c2ccccc2)cc1,nt,nt,i,nt,nt,nt
CCOc1ccc2[nH]c(=O)c(CN(CCO)C(=O)c3ccc(F)cc3)cc2c1,i,i,22µM,i,i,i
CCOC(=O)c1c(C)[nH]c(C)c1S(=O)(=O)NCCN1CCN(c2ccccc2F)CC1,-58,i,i,?,i,i
Nc1ccc(C(=O)OCc2nc3ccccc3[nH]2)cc1,i,i,i,i,i,i
O=C(Cn1ccc2ccccc2c1=O)NCCC(=O)Nc1cccc(Cl)c1,i,i,17.8µM,i,i,i
CCc1ccc(NS(=O)(=O)c2ccc3[nH]cc(C(=O)N(C)Cc4ccco4)c(=O)c3c2)cc1,i,i,i,i,i,i
COc1ccc(NC(=O)c2coc3ccccc23)cc1OC,-66.7,i,i,i,i,i
CC(C)OC(=O)NC(c1ccccc1)C(Cl)(Cl)Cl (stereo not drawn),-50,i,i,11µM,i,i
COc1ccccc1-c1nnc(SCC(=O)c2ccc(F)cc2)n1-c1ccccc1,nt,i,i,?,i,i
CC(C)CCNC(=O)c1cnc2sc(N3CCCCCC3)nn2c1=O,nt,nt,13µM,i,i,i
C=C1CCN([C@@H](Cc2ccccc2)C(=O)NCc2ccc(Cl)c(Cl)c2)S(=O)(=O)c2ccccc21,i,i,i,11µM,i,i
SMILES,D3 antag,GLP-1R agonist,ClpP mod,GLP-1R inv ag,DRD3 agonist,HEK293 tox
COc1cc(OC)cc(C(=O)N=c2sc3ccccc3n2C)c1,i,i,i,i,i,i
CCC(C)(C)C(=O)O[C@@H]1C[C@H](C)C=C2C=C[C@H](C)[C@@H](CC[C@H]3C[C@@H](O)CC(=O)O3)[C@H]21,nt,i,nt,nt,nt,nt
CCCCc1cc(=O)oc2cc(C)c3c(C)coc3c12,nt,nt,28.2µM,i,i,i
O=C(O)c1ccccc1C1c2ccccc2Oc2ccccc21,-72,i,nt,?,i,i
CCN(CC)c1ccc(C2C(C(=O)OCCOC)=C(C)NC3=C2C(=O)CC(C)(C)C3)cc1 (stereo not drawn),i,i,28µM,i,i,i
COC(=O)c1ccccc1NC1=C/C(=N\S(=O)(=O)c2cccs2)c2ccccc2C1=O,-93.1,i,i,?,i,?
CCS(=O)(=O)N1CCC(C(=O)NCCC(C)C)CC1,nt,nt,i,i,i,i
CCOc1ccc(Cl)cc1C1CC(=O)Nc2cc(OC)c(OC)c(OC)c21 (stereo not drawn),nt,i,i,i,i,i
COC(=O)c1ccccc1NC(=O)C(CCS(C)(=O)=O)NC(C)=O (stereo not drawn),i,i,28.2µM,i,i,i
CCCCN(CC)C(=O)CCn1c(=O)c2cccn2c2cccnc21,nt,nt,i,i,i,i
CCCCCC1CCC(c2ccc(C(N)=O)cc2)CC1 (stereo not drawn),i,i,i,i,i,i
Cc1cc(C)n2ncc(C(=O)NCCc3ccccc3)c2n1,i,?,28µM,i,i,i
CCCC(=O)N1CCCC1(C)C(=O)NCCc1ccccn1 (stereo not drawn),i,i,i,i,i,i
CNc1nc(-c2ccc(OC)cc2)c(-c2ccc(OC)cc2)s1,i,i,i,i,49,i
COc1ccc(N2CCN(C(c3cccc(OC)c3OC)c3nnnn3C3CCCC3)CC2)cc1 (stereo not drawn),i,i,i,?,i,i
Cc1ccc(C)c(N2CCN(C(=O)c3ccc4nc(-c5ccco5)c(-c5ccco5)nc4c3)CC2)c1,i,i,i,?,34,i
CSCCC(NC(=O)c1ccccc1)C(=O)NC1CC1 (stereo not drawn),i,i,i,i,34,i
CC(=O)OC[C@@H]1CN(Cc2ccccc2)C[C@H](n2cnc3c(NC4CC4)ncnc32)O1,i,i,i,i,i,i
CCC(=NNS(=O)(=O)c1ccc(C)cc1)c1ccc(OC)c(C)c1,i,i,i,i,i,i
Cc1c(C#N)c(NC(=O)CCl)n(Cc2cccs2)c1C,i,i,i,5.6µM,i,?
COc1ccc(CNCCCSc2ncccn2)c(OC)c1,i,i,i,i,i,i
CCOC(=O)CSc1nc(C)c2cc(C)c(C)cc2n1,i,i,nt,?,i,i
Cc1ccc(Nc2nc(N)nc(CSc3nc4ccccc4s3)n2)cc1,i,i,i,?,45!,i
Cc1ccc(C(=O)Nc2cccc(N(C)S(C)(=O)=O)c2)cc1S(=O)(=O)Nc1ccccc1,i,i,i,i,43.6,i
CC(=O)OCCNc1cc(N2CCN(C)CC2)c2noc3c2c1C(=O)c1ccccc1-3,-52.2,i,i,i,i,i
CC1CCc2noc(NC(=O)c3ccccc3[N+](=O)[O-])c2C1 (stereo not drawn),nt,nt,i,?,i,i
COc1cc2cc(CN(Cc3cccs3)C(=S)Nc3ccccc3)c(=O)[nH]c2cc1OC,i,i,10µM,i,i,i
Clc1ccc(SCCOCCN2CCOCC2)cc1,?,i,i,i,i,i
O=C(Cn1ncc(Cl)c(Cl)c1=O)N1CCc2ccccc21,?,i,nt,?,i,5.62µM
